Measurements: PubChem BioAssay AID504329 (Southern Research Specialized Biocontainment Screening …, 2011)
Screen size: about 340,000 compounds; about 1,000 (0.29%) were called active. Cut-off read from the data, not from the text of the source: inconclusive = inhibition above about 27% without an active follow-up result; inactive = below that. Only a sample is shown. Potency and affinity values are given separately.

test: NS1A inhibition, H1N1 influenza, cell based functional assay (AID 504329); conditions: percent inhibition, at 12.5 µM, stronger effect = higher value

Row | Structure (SMILES) | inhibition
1 | O=C(O)c1cccc(NC(=O)c2ccccc2NC(=O)c2ccco2)c1 | -7.51% (inactive)
2 | CN(C)/C=C(\C(=O)c1cccc(Cl)c1)c1nnnn1-c1ccccc1 | -1.13% (inactive)
3 | N=C(N)c1ccc(N)cc1 | 2.89% (inactive)
4 | Nc1ccc(C(=O)C(=O)c2ccc(N)cc2)cc1 | 1.62% (inactive)
5 | CCOC(=O)c1cc(CC)sc1NC(=O)CC1SC(N)=NC1=O (centres undefined) | -8.66% (inactive)
6 | Cc1ccc(S(=O)(=O)Cn2nnnc2C(CC(C)C)N2CCN(C3CCCC3)CC2)cc1 (centres undefined) | -5.05% (inactive)
7 | COc1cc(C(=O)N/N=C(\Cc2ncc[nH]2)c2ccccc2)cc(OC)c1OC | -5.85% (inactive)
8 | COc1ccc(C(=O)N/N=C(\Cc2ncc[nH]2)c2ccccc2)cc1 | 1.55% (inactive)
9 | CN(CC(=O)Nc1ccccc1Cl)C(=O)COC(=O)c1ccc(-c2ccc(O)cc2)cc1 | -4.29% (inactive)
10 | CCC(=O)Nc1ccc(C(=O)N/N=C/c2c(C)[nH]c3ccccc23)cc1 | 10.2% (inactive)
11 | CC(CNC(=O)c1cc(COc2c(F)cccc2F)on1)Oc1cccnc1 (centres undefined) | 5.51% (inactive)
12 | COc1ccc(/C=C/C(=O)NC(=S)NNC(=O)c2cnccn2)cc1 | 22% (inactive)
13 | O=C(/C=C/c1ccccc1)NC(=S)NNC(=O)c1cccnc1 | 11.7% (inactive)
14 | O=C(NNC(=S)NC(=O)c1ccc(F)cc1)c1ccncc1 | -6.57% (inactive)
15 | O=C(NNC(=S)NC(=O)c1cccnc1)c1ccc(Cl)cc1 | -8.92% (inactive)
16 | O=C(NNC(=O)c1cnccn1)c1ccc(Cl)cc1 | -1.07% (inactive)
17 | O=C(NNC(=S)NC(=O)c1cccnc1)c1ccc(F)cc1 | 3.02% (inactive)
18 | CSc1nsc(SCC(=O)N2CCCc3ccccc32)n1 | -4.75% (inactive)
19 | COc1ccc(NC(C)=O)c2nc(C)c(C)nc12 | 2.97% (inactive)
20 | CC1(C)OC(c2ccccc2)=C/C(=C/C=Nc2ccccc2)O1 | -14.7% (inactive)

Row | Structure (SMILES) | inhibition
21 | CC1(C)OC(c2ccccc2)=C/C(=C/C=C2C(=O)NC(=O)NC2=O)O1 | 22.3% (inactive)
22 | CCN(CC)C(=O)Oc1cc(=O)n2c3c(cccc13)CCC2 | 2.43% (inactive)
23 | Cc1cc(C(=O)Nc2ccc3c(c2)OCO3)no1 | 6.49% (inactive)
24 | O=C(COc1ccc(Cl)cc1Br)OCC(=O)c1ccc[nH]1 | -4.26% (inactive)
25 | COc1cc(C2SCC(=O)Nc3c2c(=O)[nH]n3C2CCCCCC2)cc(OC)c1OC (centres undefined) | 3.42% (inactive)
26 | N#Cc1ccccc1OCC(=O)Nc1ccccc1C(=O)NC1CC1 | -6.65% (inactive)
27 | CCOC(=O)c1c(C)[nH]c(C(=O)N/N=C\c2ccccc2Cl)c1C | 1.32% (inactive)
28 | Cc1cc(C)n(CC(=O)N/N=C/c2cccc([N+](=O)[O-])c2)n1 | 4.33% (inactive)
29 | O=C(Cn1nc2ccccc2n1)N/N=C/c1cc(Cl)cc([N+](=O)[O-])c1O | 17.6% (inactive)
30 | CCOC(=O)c1c(C)[nH]c(C(=O)N/N=C\c2ccccc2O)c1C | 0.86% (inactive)
31 | COc1cc([N+](=O)[O-])cc(/C=N/NC(=O)Cn2nccc2C)c1O | 13.5% (inactive)
32 | Cc1cc(C)n(CC(=O)N/N=C/c2cc(Br)cc([N+](=O)[O-])c2O)n1 | 15.4% (inactive)
33 | O=C(Cn1nnc(-c2ccccc2)n1)N/N=C/c1cc([N+](=O)[O-])ccc1O | 0.1% (inactive)
34 | COc1cc([N+](=O)[O-])cc(/C=N/NC(=O)Cn2nc(C)cc2C)c1O | -28.6% (inactive)
35 | COc1ccc(NC(=S)N(CCO)Cc2ccccc2)cc1 | 1.27% (inactive)
36 | CN(C(=O)c1cncc(Br)c1)C1C2CC3CC(C2)CC1C3 (centres undefined) | 0.5% (inactive)
37 | O=C(COC(=O)C1CCC1)Nc1cc(S(=O)(=O)N2CCCCC2)ccc1Cl | 3.86% (inactive)
38 | O=C(c1cc(C2CC2)nn1-c1ccccc1)N1CCN(c2ncc(C(F)(F)F)cc2Cl)CC1 | -6.87% (inactive)
39 | CCc1ccccc1NCC(=O)Nc1ccccc1C(=O)OC | -3.34% (inactive)
40 | Cc1c(C)c2ccc(OCC(=O)c3ccccc3)cc2oc1=O | -16.6% (inactive)

Row | Structure (SMILES) | inhibition
41 | CC(=O)Nc1ccc(S(=O)(=O)N2CCN(CCc3ccccc3)CC2)cc1 | 0.26% (inactive)
42 | Nc1ccccc1N=Cc1c(O)n(CCC2=CCCCC2)c(=O)[nH]c1=O | -8.66% (inactive)
43 | COC(CNC(=O)C1CCCN(S(=O)(=O)c2c(C)noc2/C=C/c2cccs2)C1)OC (centres undefined) | 9.65% (inactive)
44 | O=C(OCc1ccccc1)N1CCC2CC1c1cc(-c3ccccc3)ccc12 (centres undefined) | -8.29% (inactive)
45 | CCOc1cccc(CN2CCCC(CNC(=O)c3cccc(OC)c3OC)C2)c1 (centres undefined) | 0.84% (inactive)
46 | COc1ccc(CCNC(=O)COC(=O)c2cc(S(=O)(=O)N3CCCC3)ccc2O)cc1 | -7.2% (inactive)
47 | C=CCCN(C(C(=O)OC)C(C)C)S(=O)(=O)c1ccccc1Br (centres undefined) | -12.7% (inactive)
48 | CN1CCN(CCC(=O)N/N=C/c2cc([N+](=O)[O-])ccc2OC(F)F)CC1 | -8.9% (inactive)
49 | Cc1ccc(C)c(NC(=O)CCC(=O)N/N=C/c2cc([N+](=O)[O-])ccc2O)c1 | 8.85% (inactive)
50 | Cc1ccc(NC(=O)CCC(=O)N/N=C/c2cc([N+](=O)[O-])ccc2O)cc1 | -7.13% (inactive)
51 | Cc1ccccc1NC(=O)CCC(=O)N/N=C/c1cc([N+](=O)[O-])ccc1O | 10.1% (inactive)
52 | COc1ccc(Br)cc1/C=N/NC(=O)Cn1nnnc1N | 0.27% (inactive)
53 | O=C(N/N=C/c1cc([N+](=O)[O-])ccc1O)C1CC1 | 4.39% (inactive)
54 | O=C(N/N=C/c1cc([N+](=O)[O-])ccc1O)Nc1ccccc1 | -0.02% (inactive)
55 | Nc1nnnn1CC(=O)N/N=C/c1cc([N+](=O)[O-])ccc1Cl | -6.51% (inactive)
56 | Cc1cc(C)c2c(c1)-c1c(ssc1=S)C(C)(C)N2C(=O)CSc1nncn1C | 9.33% (inactive)
57 | O=c1[nH]c(=O)n(Cc2ccco2)c(O)c1/C=N/N1CCCCCC1 | 12.8% (inactive)
58 | CCN(CC(=O)Nc1c(F)cccc1F)C(=O)CSCc1c(C)noc1C | -12.8% (inactive)
59 | COCCn1c(C)cc(C(=O)COC(=O)CNC(=O)c2ccccc2)c1C | 4.38% (inactive)
